These results are taken from the supplement of paper PMC11732987, “Enantioselective OTUD7B fragment discovery through chemoproteomics screening and high-throughput optimisation” (Communications Chemistry, 2025).

Experiment in all cases: log2 ratio of Biotin-Ahx-Ub-VS probe labelling (fragment/DMSO); higher = less target engagement (more negative = stronger competition), active = hit call of the paper (q ≤ 0.05, log2 ratio ≤ -1)
Conditions in all cases: compound concentration: 200 uM; treatment time: 3 h

For one experiment, the target named is T1, USP19 (UniProt O94966).
T1 sequence (whole entry): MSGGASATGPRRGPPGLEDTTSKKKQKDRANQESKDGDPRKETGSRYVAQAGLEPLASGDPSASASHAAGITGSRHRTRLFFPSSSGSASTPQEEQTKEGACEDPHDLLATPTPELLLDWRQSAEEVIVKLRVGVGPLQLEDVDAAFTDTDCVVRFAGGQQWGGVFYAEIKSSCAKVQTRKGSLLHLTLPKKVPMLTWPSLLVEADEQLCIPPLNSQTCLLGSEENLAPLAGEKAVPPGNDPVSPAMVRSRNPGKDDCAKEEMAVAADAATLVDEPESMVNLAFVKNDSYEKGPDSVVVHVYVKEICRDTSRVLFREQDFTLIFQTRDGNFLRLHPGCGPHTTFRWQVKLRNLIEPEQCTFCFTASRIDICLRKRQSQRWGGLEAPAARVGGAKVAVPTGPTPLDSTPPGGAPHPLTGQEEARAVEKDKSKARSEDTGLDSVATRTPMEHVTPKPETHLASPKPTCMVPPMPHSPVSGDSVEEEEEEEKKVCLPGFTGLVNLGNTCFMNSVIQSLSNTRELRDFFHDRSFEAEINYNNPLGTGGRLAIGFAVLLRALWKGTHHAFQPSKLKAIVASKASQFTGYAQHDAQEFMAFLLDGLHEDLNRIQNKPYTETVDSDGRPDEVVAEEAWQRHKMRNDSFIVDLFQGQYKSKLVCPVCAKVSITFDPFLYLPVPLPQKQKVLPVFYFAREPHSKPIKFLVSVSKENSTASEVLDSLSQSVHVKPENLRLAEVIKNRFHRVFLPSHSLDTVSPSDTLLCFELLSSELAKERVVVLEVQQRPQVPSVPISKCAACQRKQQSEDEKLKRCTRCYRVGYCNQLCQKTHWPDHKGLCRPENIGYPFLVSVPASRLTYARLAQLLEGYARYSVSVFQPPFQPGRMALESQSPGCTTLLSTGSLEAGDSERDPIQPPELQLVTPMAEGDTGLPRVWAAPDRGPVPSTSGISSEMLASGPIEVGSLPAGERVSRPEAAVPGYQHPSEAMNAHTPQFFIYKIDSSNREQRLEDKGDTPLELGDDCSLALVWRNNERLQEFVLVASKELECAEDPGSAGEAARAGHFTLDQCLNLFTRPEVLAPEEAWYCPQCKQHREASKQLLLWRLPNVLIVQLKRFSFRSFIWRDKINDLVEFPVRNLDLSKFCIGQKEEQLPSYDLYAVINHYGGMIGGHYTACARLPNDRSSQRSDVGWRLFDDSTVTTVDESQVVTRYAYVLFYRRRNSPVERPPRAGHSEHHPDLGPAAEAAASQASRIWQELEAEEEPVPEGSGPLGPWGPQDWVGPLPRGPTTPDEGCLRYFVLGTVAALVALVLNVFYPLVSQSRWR
An outline of the steps: (§1)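 HEK293T lysate, 495 µg per sample in Tris/CHAPS/IGEPAL buffer with protease inhibitors, was treated in triplicate with fragment at 200 µM or vehicle for 3 h and then with Biotin-Ahx-Ub-VS at 0.5 µM final for 1 h. Labelled DUBs were NeutrAvidin-enriched, digested with LysC and trypsin, and run by diaPASEF LC-MS/MS. Spectronaut label-free quantities were global-median-normalised, and values are average log2 fragment/vehicle ratios by unpaired t-test on proteins with ≥2 unique peptides.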

The next experiment concerns the target T2, USP22 (UniProt Q9UPT9).
T2 sequence (whole entry): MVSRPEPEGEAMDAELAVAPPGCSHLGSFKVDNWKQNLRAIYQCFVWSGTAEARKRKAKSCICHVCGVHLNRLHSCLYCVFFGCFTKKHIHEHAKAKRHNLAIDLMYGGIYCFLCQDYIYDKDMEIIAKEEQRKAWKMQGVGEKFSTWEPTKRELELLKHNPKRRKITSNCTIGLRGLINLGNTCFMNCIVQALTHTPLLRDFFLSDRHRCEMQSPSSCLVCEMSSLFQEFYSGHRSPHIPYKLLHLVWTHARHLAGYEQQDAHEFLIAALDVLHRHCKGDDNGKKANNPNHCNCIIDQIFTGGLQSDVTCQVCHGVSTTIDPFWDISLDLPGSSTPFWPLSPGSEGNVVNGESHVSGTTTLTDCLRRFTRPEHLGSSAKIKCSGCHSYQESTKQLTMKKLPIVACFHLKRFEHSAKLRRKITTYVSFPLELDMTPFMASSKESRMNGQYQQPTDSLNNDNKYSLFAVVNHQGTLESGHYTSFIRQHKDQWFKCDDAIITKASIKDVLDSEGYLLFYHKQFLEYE
The gist of the method:
as §1

Another experiment concerns the target USP24 (UniProt Q9UPU5). The gist of the method:
as §1

Another experiment has as its target T3, USP25 (UniProt Q9UHP3).
T3 sequence (whole entry): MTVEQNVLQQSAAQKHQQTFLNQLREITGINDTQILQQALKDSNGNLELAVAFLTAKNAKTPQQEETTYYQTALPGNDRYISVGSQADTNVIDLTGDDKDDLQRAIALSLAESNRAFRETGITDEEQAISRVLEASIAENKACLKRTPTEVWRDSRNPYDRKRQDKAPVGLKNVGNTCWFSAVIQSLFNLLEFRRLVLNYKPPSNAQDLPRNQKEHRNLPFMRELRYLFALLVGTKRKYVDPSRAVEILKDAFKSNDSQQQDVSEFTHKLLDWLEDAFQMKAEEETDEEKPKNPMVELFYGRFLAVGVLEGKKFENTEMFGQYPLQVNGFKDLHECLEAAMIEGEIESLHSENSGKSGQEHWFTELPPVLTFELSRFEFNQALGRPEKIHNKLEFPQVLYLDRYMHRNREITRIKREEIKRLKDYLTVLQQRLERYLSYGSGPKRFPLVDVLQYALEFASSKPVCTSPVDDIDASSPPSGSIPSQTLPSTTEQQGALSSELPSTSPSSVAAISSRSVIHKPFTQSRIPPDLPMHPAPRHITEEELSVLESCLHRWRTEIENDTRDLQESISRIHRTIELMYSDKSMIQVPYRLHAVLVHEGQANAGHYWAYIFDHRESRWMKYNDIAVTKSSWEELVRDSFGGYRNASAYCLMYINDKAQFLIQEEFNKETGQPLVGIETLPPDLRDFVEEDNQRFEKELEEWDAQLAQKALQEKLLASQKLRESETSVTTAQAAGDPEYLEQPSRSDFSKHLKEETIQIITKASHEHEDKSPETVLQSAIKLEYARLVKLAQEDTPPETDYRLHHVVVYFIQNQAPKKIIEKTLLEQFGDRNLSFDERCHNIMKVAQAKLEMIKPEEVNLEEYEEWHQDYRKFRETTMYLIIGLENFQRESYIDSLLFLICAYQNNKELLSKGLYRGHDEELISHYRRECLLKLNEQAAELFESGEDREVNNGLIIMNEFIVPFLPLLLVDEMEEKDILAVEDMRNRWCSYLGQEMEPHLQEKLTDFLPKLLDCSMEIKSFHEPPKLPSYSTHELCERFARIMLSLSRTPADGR
The gist of the method: as §1

A further experiment addresses T4, USP28 (UniProt Q96RU2).
T4 sequence (whole entry): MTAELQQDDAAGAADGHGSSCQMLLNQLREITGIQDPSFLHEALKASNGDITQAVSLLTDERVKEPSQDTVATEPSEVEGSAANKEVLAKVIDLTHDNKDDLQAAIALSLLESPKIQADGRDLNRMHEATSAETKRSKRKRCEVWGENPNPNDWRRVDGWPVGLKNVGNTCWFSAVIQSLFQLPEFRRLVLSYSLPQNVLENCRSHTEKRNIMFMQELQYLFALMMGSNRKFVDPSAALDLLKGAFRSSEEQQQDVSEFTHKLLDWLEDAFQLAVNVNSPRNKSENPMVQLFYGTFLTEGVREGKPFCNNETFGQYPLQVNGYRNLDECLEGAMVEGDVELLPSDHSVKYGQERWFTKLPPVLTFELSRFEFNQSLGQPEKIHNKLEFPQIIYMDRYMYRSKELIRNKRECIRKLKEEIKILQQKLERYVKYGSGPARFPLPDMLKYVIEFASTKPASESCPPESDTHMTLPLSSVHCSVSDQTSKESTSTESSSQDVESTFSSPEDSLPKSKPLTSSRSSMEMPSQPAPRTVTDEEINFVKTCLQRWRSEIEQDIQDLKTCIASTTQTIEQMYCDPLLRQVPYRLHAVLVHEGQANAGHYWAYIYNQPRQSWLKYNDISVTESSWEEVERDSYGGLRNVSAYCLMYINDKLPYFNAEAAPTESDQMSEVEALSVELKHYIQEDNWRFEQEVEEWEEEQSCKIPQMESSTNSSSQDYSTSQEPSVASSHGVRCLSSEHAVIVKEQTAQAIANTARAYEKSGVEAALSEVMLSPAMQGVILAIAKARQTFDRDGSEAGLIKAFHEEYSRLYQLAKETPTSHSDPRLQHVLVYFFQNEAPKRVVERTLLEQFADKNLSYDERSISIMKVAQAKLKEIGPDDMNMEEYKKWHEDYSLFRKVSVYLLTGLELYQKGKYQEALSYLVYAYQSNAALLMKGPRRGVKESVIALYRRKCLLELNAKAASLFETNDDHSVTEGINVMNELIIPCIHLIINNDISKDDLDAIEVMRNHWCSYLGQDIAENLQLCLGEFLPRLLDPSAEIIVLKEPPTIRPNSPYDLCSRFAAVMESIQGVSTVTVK
The gist of the method: as §1

The structures appear in SMILES notation. Unmarked numbers belong to inactive results.

Sequence of USP24 (Q9UPU5 whole entry): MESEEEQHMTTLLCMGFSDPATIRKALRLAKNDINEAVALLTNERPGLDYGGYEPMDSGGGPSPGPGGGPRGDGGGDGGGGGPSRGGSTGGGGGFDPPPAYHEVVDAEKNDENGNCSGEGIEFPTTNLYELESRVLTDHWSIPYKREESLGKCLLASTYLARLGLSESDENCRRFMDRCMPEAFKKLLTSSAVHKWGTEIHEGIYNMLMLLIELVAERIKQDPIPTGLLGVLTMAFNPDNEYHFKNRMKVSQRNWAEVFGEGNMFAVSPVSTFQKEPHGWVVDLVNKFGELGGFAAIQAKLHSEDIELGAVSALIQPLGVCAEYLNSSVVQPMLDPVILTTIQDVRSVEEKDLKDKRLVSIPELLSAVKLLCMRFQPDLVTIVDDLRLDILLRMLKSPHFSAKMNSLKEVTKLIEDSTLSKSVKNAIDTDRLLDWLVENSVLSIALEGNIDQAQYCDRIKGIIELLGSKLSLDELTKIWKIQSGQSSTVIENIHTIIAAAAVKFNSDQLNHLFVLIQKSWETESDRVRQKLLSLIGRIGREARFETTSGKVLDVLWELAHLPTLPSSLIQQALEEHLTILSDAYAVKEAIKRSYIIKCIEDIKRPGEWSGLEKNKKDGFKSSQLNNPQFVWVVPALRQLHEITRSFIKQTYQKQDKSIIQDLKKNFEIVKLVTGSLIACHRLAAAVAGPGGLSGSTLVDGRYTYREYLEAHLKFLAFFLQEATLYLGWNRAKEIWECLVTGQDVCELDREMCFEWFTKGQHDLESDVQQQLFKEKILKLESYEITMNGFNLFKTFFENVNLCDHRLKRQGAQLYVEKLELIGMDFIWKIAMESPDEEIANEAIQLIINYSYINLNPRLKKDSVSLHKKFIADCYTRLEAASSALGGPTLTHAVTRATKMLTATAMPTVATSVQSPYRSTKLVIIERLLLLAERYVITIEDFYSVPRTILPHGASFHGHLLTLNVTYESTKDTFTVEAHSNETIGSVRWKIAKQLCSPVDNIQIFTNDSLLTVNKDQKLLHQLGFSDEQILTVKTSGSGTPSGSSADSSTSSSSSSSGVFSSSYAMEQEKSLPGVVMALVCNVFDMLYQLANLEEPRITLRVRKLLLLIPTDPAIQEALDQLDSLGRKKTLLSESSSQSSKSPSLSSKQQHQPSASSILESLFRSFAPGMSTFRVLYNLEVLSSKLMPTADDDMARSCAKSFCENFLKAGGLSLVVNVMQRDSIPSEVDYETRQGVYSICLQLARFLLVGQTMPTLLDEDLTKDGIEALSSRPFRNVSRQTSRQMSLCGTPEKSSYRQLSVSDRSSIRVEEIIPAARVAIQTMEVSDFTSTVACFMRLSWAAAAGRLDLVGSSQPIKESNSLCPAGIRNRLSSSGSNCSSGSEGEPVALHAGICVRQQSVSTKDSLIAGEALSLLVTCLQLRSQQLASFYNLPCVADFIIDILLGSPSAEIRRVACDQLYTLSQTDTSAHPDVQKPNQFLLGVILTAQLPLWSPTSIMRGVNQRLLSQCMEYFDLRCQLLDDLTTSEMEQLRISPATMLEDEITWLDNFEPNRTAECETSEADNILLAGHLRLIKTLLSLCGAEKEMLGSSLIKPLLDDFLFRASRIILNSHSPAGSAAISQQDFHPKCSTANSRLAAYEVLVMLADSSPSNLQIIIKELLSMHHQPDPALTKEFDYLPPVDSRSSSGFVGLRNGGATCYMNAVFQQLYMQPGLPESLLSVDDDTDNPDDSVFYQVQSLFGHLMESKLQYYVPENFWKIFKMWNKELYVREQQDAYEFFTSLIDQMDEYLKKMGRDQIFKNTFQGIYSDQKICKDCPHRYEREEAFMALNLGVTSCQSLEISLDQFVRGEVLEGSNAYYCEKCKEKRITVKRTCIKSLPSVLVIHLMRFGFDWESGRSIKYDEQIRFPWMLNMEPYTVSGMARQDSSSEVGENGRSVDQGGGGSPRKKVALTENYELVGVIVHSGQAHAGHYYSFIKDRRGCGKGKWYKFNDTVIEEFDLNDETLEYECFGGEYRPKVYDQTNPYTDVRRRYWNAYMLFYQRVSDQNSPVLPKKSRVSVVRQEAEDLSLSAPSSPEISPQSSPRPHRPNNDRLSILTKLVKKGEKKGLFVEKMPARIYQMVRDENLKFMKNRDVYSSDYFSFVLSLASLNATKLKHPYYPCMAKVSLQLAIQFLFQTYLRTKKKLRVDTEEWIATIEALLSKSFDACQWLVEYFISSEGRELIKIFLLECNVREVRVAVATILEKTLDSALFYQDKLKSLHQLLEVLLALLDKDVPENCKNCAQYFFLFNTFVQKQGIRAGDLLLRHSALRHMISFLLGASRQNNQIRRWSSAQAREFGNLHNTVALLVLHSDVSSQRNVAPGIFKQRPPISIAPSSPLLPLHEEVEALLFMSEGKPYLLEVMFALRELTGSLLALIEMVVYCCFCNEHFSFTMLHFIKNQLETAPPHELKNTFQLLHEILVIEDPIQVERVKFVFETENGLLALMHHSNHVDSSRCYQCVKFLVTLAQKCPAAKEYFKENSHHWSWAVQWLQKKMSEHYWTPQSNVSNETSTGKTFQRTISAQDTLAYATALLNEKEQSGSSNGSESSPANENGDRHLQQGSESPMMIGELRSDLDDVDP

Regarding `Cc1ccccc1CN(C)C(=O)CCl`, the “log2 ratio of Biotin-Ahx-Ub-VS probe labelling” value is -0.829 with USP19; -0.0794 in the experiment with USP22; -1.38 (active) with USP24; -1.03 (active) in the experiment with USP25; -1.35 (active) with USP28.
